Screens from PubChem BioAssay.
Sfp PPTase inh: Sfp phosphopantetheinyl transferase inhibition; Biochemical Sfp PPTase activity, qHTS; Potency, µM, without a hit: largest response in the series, negative = inhibition, usual class: inhibitors; 310,000 tested, 3.5% active;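 note: the enzyme is Sfp with the accession as filed and its product quenches rhodamine fluorescence; 0% = enzyme reaction without inhibitor and -100% = no enzyme wells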
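With Hepes-Na pH 7.6 buffer containing 10 mM MgCl2, Sfp (15 nM) modified BHQ-2-YbbR (12.5 uM) using rhodamine-CoA (5 uM). Two reads 30 minutes apart at 525/598 nm yielded each well's rate.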
HP1b binding inh: HP1-beta chromodomain-methylated histone interaction inhibition; P83916; AlphaScreen HP1-beta / biotin-H3K9me3 peptide binding; Potency, µM (doses to about 114 µM), inactives show at the top dose activity change, negative = inhibition, hits mostly inhibitors; 390,000 tested, 0.56% active; note: nearly all actives have a fitted effect of over 70% in size
Target sequence (P83916 whole entry, looked up): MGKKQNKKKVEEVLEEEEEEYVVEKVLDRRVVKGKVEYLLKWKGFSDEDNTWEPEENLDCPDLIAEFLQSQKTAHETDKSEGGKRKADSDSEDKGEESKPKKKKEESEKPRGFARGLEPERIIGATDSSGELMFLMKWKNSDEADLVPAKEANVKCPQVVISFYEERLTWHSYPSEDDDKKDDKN
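HP1-beta protein (50 nM final) preincubated 30 min at room temperature with biotinylated H3(1-18)K9me3 peptide (50 nM) in PBS pH 7.4, 0.01% Tween-20, then compound added for 30 min. AlphaScreen streptavidin donor/nickel chelate acceptor beads (10 ug/mL final), 30 min dark, luminescence read.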
BAZ2B block: blocks human BAZ2B. AlphaScreen BAZ2B-H3K14Ac peptide displacement. 360,000 tested, 4.4% active. Potency, µM (doses to about 114 µM), for inactives: at the top dose activity change, negative = inhibition, hits mostly inhibitors; note: % is set by controls: 0 for no effect and ±100 for the full control effect; nearly all actives have a fitted effect of over 60% in size
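Multi-concentration screen (max 110 uM) measuring displacement of acetylated histone H3 peptide from BAZ2B by AlphaScreen, using 50 nM protein, 50 nM peptide and 10 ug/mL streptavidin donor plus Ni-chelate acceptor beads.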
G9a block: G9a (human) methyltransferase inhibition | Potency, µM (series often up to 102 µM), without a hit: top-dose activity, negative = inhibition, hits mostly inhibitors | Q96KQ7 | G9a H3K9 monomethylation, AlphaScreen, 2 h | 350,000 tested, 8.8% active; note: % is set by controls: 0 for no effect and ±100 for the full control effect; nearly all actives have a fitted effect of over 75% in size
Target sequence (Q96KQ7 913-1193 limits assumed): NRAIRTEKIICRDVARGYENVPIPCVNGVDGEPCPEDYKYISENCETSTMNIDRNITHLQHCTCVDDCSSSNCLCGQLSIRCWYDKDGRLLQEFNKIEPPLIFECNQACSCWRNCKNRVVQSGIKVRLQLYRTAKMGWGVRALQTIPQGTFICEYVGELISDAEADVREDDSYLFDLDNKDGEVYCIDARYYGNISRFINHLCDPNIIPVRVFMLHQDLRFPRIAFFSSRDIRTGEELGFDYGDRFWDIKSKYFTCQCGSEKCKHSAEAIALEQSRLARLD
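Methyltransferase reactions run at room temperature for 2 h (20 nM enzyme, 500 nM biotin-H3K9 peptide, 20 uM SAM) after a 15 min compound preincubation; product detected by AlphaScreen beads and anti-H3K9me1 antibody.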
JMJD2A Tudor: blocks the human JMJD2A Tudor domain; 390,000 tested, 4.4% active; AlphaScreen JMJD2A-Tudor / H3K4me3 peptide binding; Potency, µM (doses to about 114 µM), for inactives: top-dose activity change, negative = inhibition, most hits filed as inhibitors; AID 504339; note: % is set by controls: 0 for no effect and ±100 for the full control effect; nearly all actives have a fitted effect of over 50% in size
* marks the source's active call; other numbers are inactive results; ? = inconclusive; nt = no result given; [ ] = dose if it differs, or a comment. An excerpt weighted towards active compounds, which were near 12% of everything screened. Calls come from the whole dose curve; as a rule, active = well fitted curve in the direction sought with a large enough effect; inconclusive = small, poorly fitted or top-dose-only effect, or another doubt; inactive = no such curve, though single readings can be large; an effect the other way counts as inactive or inconclusive. Potency is the fitted concentration of half-maximal effect.

SMILES	Sfp PPTase inh	HP1b binding inh	BAZ2B block	G9a block	JMJD2A Tudor
O=C(CN(C(=O)Cn1nnc(-c2ccc(F)cc2)n1)c1ccc(F)cc1)NC1CCCC1	10%	-17%	0%	4%	-12%
O=C(NCCc1ccc(Cl)cc1Cl)c1ccc2nc[nH]c2c1	15%	58%	-3%	nt	-3%
O=C(NNS(=O)(=O)c1ccccc1)c1sccc1-n1cccc1	3%	34%	?	-11%	-10%
CCOC(=O)C(C#N)C(Cc1ccccc1)c1ccco1 (centres undefined)	9%	-12%	8%	-2%[12.7 µM]	-2%[11.4 µM]
Cc1ccc(S(=O)(=O)NNC(=O)c2ccc(O)cc2)cc1	?	22%	-18%	?	2%
CN1C(N)=NC(=O)/C1=C/c1ccc(OC(F)(F)F)cc1	9%	0%	7%	22%	-12%
O=C(COC(=O)CCc1nc2ccccc2c(=O)[nH]1)NC(=O)NC1CCCC1	1%	33%	-1%	10µM*	-31%
CN1CCN(C(=O)C2CCCN(S(=O)(=O)c3ccccc3)C2)CC1 (centres undefined)	?	-16%	?	nt	20µM*
Cc1cccn2c(=O)c3cc(S(=O)(=O)c4ccccc4)c(=N)n(Cc4ccc(F)cc4)c3nc12	17%	71%	-13%	-10%	17%
COc1ccccc1C(CNc1ccc(S(=O)(=O)N2CCCC2)cc1[N+](=O)[O-])N(C)C (centres undefined)	9%	?	?	-49%	?
CC1CN(c2ccc(C(=O)c3ccccc3C(=O)O)cc2[N+](=O)[O-])CC(C)O1 (centres undefined)	-5%	23%	-13%	-31%	18%
Cc1snc(SCC(=O)c2ccc([N+](=O)[O-])cc2)c1C#N	20µM*	?	14µM*	1.8µM*	-11%[11.4 µM]
COc1ccc(N=C2O/C(=C/c3sc(=S)n(CC4CCCO4)c3O)N=C2C#N)cc1 (centres undefined)	2.8µM*	?	8.9µM*	11µM*	?
Cc1ccc(NS(=O)(=O)c2cccc(C(=O)OCC(=O)NCc3ccco3)c2)cc1	-22%	-15%	56µM*	?	?
Cc1ccc(NC(=O)c2ccc(S(=O)(=O)N3CCOCC3)cc2)c(C)c1	22%	7%	1%	16%	-6%
O=C(OCC(=O)c1ccco1)c1ccc2ncsc2c1	2%	29%	-18%	5%[12.7 µM]	-17%
CCOc1ccc(CC(=O)NC2CC(C)(C)N(C)C(C)(C)C2)cc1OCC	nt	43%	16%	-15%[12.7 µM]	0%
Cc1nc(NC(=S)NC(=O)c2cncc(Br)c2)ccc1Br	?	6%	-28%	nt	18µM*
COc1cc(C=c2c3ccccc3n3c2cc(-c2ccccc2)[n+]3C)cc(OC)c1OC	nt	?	nt	nt	32µM*
C=CCn1c(-c2ccc(OC)c(OC)c2)cs/c1=N\c1ccccn1	18µM*	?	?	3.5µM*	-27%[11.4 µM]
CCCN1C(=O)/C(=C/c2ccccc2OCc2ccc(C(=O)O)cc2)NC1=S	10%	-25%	-29%	?	-28%
O=C(O)c1ccc(Cl)c(S(=O)(=O)Nc2ccc(OCc3ccccc3)cc2)c1	7%	11%	-13%	40µM*	-14%
C/C(=C\c1ccccc1)CN1CCC(C(=O)N2CCCCC2)CC1	-9%	?	?	?	7.9µM*
CC(=O)Nc1ccc(/C=N/NS(=O)(=O)c2cc(C)ccc2C)cc1	-11%	36%	-37%	50µM*	-4%
C#CCNC(=O)C1=C[C@H](c2coc3ccccc3c2=O)C[C@H](OCCCCO)O1	12%	27%	-13%	nt	-13%
Cc1ccc(C)c(N2CCN(C(=O)CCCOc3cc(=O)n(C)c4ccccc34)CC2)c1	-32%	8%	?	nt	-34%
COc1cccc(C2/C(=C(\O)c3ccc4c(c3)OCCO4)C(=O)C(=O)N2CC2CCCO2)c1 (centres undefined)	3%	6%	-29%	?	22µM*
Cc1[nH]c2ccccc2c1C(=O)COC(=O)C1CC(O)CN1S(=O)(=O)c1ccc(Cl)cc1 (centres undefined)	nt	-14%[57 µM]	0%	-14%[59 µM]	32µM*
CCOC(=O)C1=C(N)N2C(=O)CSC2=C(C(=O)OC)C1	56µM*	38%	?	50µM*	-30%
CCOc1ccc(CCNC(=O)COC(=O)c2ccc[nH]c2=O)cc1OCC	nt	20%	nt	nt	-7%
